Sampled rows, rich in hits. Any-hit rate of the full collection: about 1.1%.
CatS block – inhibitors of human cathepsin S; P25774; recombinant cathepsin S, AMC dipeptide fluorescence, pooled mixtures; inhibition, %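 (tested at 5 µM per compound within 10-compound mixtures)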; 0.06% of 62,000 active; in the data active = inhibition above about 32%, passing the limit was not always enough;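 note: 0% = enzyme without compound and 100% = blank without enzyme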
Target sequence (P25774 115-331 limits assumed): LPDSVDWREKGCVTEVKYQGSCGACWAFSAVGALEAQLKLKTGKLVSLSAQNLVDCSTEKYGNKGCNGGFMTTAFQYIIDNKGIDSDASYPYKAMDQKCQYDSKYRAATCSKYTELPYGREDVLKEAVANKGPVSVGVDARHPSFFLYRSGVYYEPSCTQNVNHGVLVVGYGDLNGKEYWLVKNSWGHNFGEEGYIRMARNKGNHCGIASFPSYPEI
HER2 expr 66K – lowers expression of human Her2 kinase; P04626; HER2 level % of control, % at 10 µM; SKBR-3 HER2 protein level, AlphaScreen, 18-24 h; active compounds read low; 0.69% of 65,000 active;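 active = HER2 level under 5% of the carrier-only control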;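 note: 100% = DMSO carrier and 0% = 500 nM PU-H71 HSP90 inhibitor; lower value means stronger loss of Her2 protein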
CatL block – blocks human cathepsin L protease activity. AID 460. P07711. inhibition, %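 (tested at 10 µM)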. 0.17% of 58,000 active. purified cathepsin L, fluorogenic substrate, fluorescence; in the data active = inhibition above about 45%;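 note: 0% = enzyme with no compound and 100% = no enzyme blank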
Target sequence (P07711 114-288 limits assumed): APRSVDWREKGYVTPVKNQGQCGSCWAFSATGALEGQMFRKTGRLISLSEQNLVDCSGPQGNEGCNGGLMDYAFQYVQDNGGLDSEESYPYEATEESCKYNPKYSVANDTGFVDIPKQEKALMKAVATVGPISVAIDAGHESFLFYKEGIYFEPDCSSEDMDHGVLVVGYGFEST
Target sequence (P07711 292-333 limits assumed): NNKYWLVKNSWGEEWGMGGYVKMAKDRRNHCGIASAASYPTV
SKBR3 24h inh – SK-BR-3 proliferation inhibitors. SK-BR-3 viability, CellTiter-Glo ATP luminescence, 24 h; active compounds read low. viability, % at 10 µM. 0.47% of 41,000 active;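 active = viability at or below the median of all test compounds minus 3 SD, in both replicates if run twice, cut at about 45% in these data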;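 note: 100% = median untreated cell wells and 0% = median positive control drug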
CatB mixtures – inhibitors of human cathepsin B in compound mixtures; inhibition, %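 (ten-compound pools at 5 µM per compound and 50 µM total)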; Purified cathepsin B, AMC dipeptide fluorescence; 0.06% of 62,000 active; in the data active = inhibition above about 22%, passing the limit was not always enough;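 note: 0% = enzyme without compound and 100% = no enzyme blank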
CatB block – inhibitors of human cathepsin B. P07858. purified cathepsin B, fluorogenic substrate, fluorescence. inhibition, %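 (tested at 10 µM)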. 0.1% of 63,000 active; in the data active = inhibition above about 21%;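 note: 0% = enzyme with no compound and 100% = no enzyme blank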
Active calls of the source: *; ? = inconclusive; / = not tested or not shown.

SMILES | CatS block | HER2 expr 66K | CatL block | SKBR3 24h inh | CatB mixtures | CatB block
CCOc1ccc(OCc2ccc(C(=O)OCc3ccccn3)o2)cc1 | 1 | 117 | 13 | / | 1 | 3
CCOC(=O)Cn1nnc(-c2cccc(OC)c2)n1 | 14 | 114 | 19 | 106 | 0 | 3
Cc1ccc(S(=O)(=O)Nc2cccc3ncccc23)s1 | 0 | -5.5* | -7 | / | 2 | -5
N#CC1=C2SCN(c3ccccc3)CN2C(=O)CC1c1c(Cl)cccc1Cl (stereo not drawn) | 0 | 68 | / | / | 2 | -6
Cc1ccccc1S(=O)(=O)NC1OC(=O)C(Cl)=C1Cl (stereo not drawn) | -7 | 67 | -11 | 125 | 3 | 2
COC(=O)c1[nH]c2ccc(Br)cc2c1NC(=O)CN1CCN(C2CCCCC2)CC1 | -4 | -21* | -5 | 87 | 4 | 0
COc1ccc2cc(CN(Cc3cccnc3)S(=O)(=O)c3ccccc3)c(=O)[nH]c2c1 | 12 | 110 | 6 | 89 | -2 | 2
C/C(N)=N\S(=O)(=O)c1ccc(Cl)cc1 | 4 | 89 | 15 | 106 | 5 | 29*
Cc1ccccc1N1C(=O)CC(Sc2nnc(-c3ccccc3)o2)C1=O (stereo not drawn) | / | -19* | -5 | 4.5* | / | -2
Cc1cc(NC(=O)CSc2nc3c(c(=O)n2-c2ccc(Br)cc2)SCC3)no1 | / | 25 | / | 40* | / | /
O=C(C1CCN(c2nnc(-n3cccc3)s2)CC1)N1CCN(Cc2ccc3c(c2)OCO3)CC1 | 6 | 93 | 53* | / | -6 | 2
N#CC(C#N)=c1ccc2c(c1)N1C3=C(CCCC3)CC3CCCCC31N=2 (stereo not drawn) | 10 | -28* | 0 | 106 | -1 | 1
COc1ccc(-c2noc(CSc3nc(N)c(-c4ccccc4)c(=O)[nH]3)n2)cc1 | 4 | 75 | 15 | 99 | -1 | 7
CCOC(=O)Cc1cnc(NC(=O)NC(C(=O)OCC)(c2ccccc2)C(F)(F)F)s1 (stereo not drawn) | 9 | 131 | 2 | 113 | 10 | 3
Cc1c(Br)cc(C(=O)OC2CCN(C)CC2)c(C)c1C | 0 | 139 | -4 | 82 | 6 | -2
CC1CCCN(C(=O)C(Cc2ccccc2)n2cccc2)C1 (stereo not drawn) | -1 | 85 | / | / | -6 | -1
CCCCCCOC(=O)C(C#N)c1nc2ccccc2nc1N1CCN(C)CC1 (stereo not drawn) | 3 | -4.8* | 3 | 4.9* | 7 | 5
CCn1c(CNc2cccc(Cl)c2)nnc1SCc1ccccc1 | -3 | 113 | 5 | 37* | -2 | -5
O=C(Nc1ccccc1NC(=O)NC1CCCCC1)NC1CCCCC1 | -2 | -15* | -1 | ? | 0 | -1
COc1ccccc1C1/C(=C(/O)c2ccccc2)C(=O)C(=O)N1CC(C)O (stereo not drawn) | 1 | 86 | 1 | 143 | 6 | 7
N=c1n(CCN2CCCCC2)c2ccccc2n1CC(O)c1cccc(Br)c1 (stereo not drawn) | 1 | 35 | 27 | 44* | 3 | 4
Cc1cccc(N2CCN(c3nc4ccc(Cl)cc4n4cnnc34)CC2)c1C | 6 | 30 | / | / | 6 | -2
N#C/C(C(N)=O)=c1/ccc2c(c1)N1C3=C(CCCC3)CC3CCCCC31N=2 (stereo not drawn) | -3 | -29* | -3 | 62 | 4 | -5
Cc1onc(-c2ccccc2Cl)c1C(=O)Nc1cccnc1 | 0 | 92 | -15 | / | 4 | 2
O=C(CCC1CCCC1)N1CCN(C(=O)c2cccnc2)CC1 | -1 | 241 | -3 | 76 | 3 | 2
SMILES | CatS block | HER2 expr 66K | CatL block | SKBR3 24h inh | CatB mixtures | CatB block
c1ccc(Cc2nn3c(COc4ccccc4)nnc3s2)cc1 | -5 | -21* | -8 | 100 | 4 | 2
Cn1c(C(=O)O)c(CC(=O)Nc2ccccc2F)c2ccccc21 | -7 | 75 | -1 | 30* | 0 | 2
Cc1ccc(C2CC(=O)N3CN(c4ccc(Br)cc4)CSC3=C2C#N)o1 (stereo not drawn) | -12 | -19* | -5 | 90 | 4 | -2
CNC(=O)c1ccsc1NC(=O)c1ccccc1 | -5 | 95 | -4 | / | 2 | 10
COc1ccc(C)cc1S(=O)(=O)N(CC(=O)O)c1ccc(F)cc1 | -4 | 114 | 3 | 88 | 4 | 7
CCC1=C/C(=C/N(C)c2ccccc2)C(=O)S1 | 4 | 102 | 9 | 78 | 1 | 6
O=C(NCc1ccc(N2CCCC2=O)cc1)Nc1cccc(Cl)c1 | 0 | 81 | 13 | 104 | -4 | -1
CS(=O)c1nc(-c2ccc(Br)cc2)cc(-c2ccccc2)c1C#N (stereo not drawn) | 1 | -22* | 3 | ? | 3 | 6
CC(C)=CCSc1nnc([C@@H](NC(=O)OC(C)(C)C)C(C)C)o1 | 17 | 94 | 4 | 93 | -3 | 1
O=C(CCCCn1c(=O)[nH]c2ccccc2c1=O)NCCC1=CCCCC1 | 5 | 115 | 26 | / | -3 | 3
COc1ccc(-c2cc(N)n(S(=O)(=O)c3c(F)c(F)c(F)c(F)c3F)n2)cc1OC | 3 | -13* | 18 | / | 3 | -4
COc1ccc(CSc2nnnn2Cc2ccccc2)cc1OC | -27 | -0.9* | / | 90 | -9 | 5
O=C1NCC(O)=C1C=NCCCO | 4 | 92 | 24 | 31* | 4 | 3
O=c1cc(-c2c(F)c(F)c(F)c(F)c2F)oc2c(F)c(F)c(F)c(F)c12 | 19 | / | 6 | 34* | 5 | -4
Nc1nnnn1/N=C/C(Br)=C/c1ccccc1 | 15 | -20* | 19 | 180 | 4 | 3
[O-][N+]1=C2CCC/C(=N\O)C2=NC12CCCCC2 | / | 99 | / | / | / | /
CCOc1cc(S(=O)(=O)NCc2ccccc2)ccc1F | 1 | 104 | -7 | 87 | 3 | 1
COc1ccc2nc(COC(=O)c3ccco3)c(C(C)=O)[n+]([O-])c2c1 | -6 | 122 | -4 | 108 | 3 | -1
COc1ccc(-c2noc(C3CCCN(C(=O)c4ccccc4OC)C3)n2)cc1OC (stereo not drawn) | 11 | 46 | 23 | 57 | 3 | 10
CC(C)(C)NC(=O)CSc1ncnc2c1nnn2Cc1ccccc1Cl | 13 | 4.8* | 0 | 158 | -4 | -1
COCCn1cc(C(=O)N2CCC(C)CC2)c2c3ccccc3n(C)c2c1=O | -5 | 94 | -29 | 88 | 0 | -6
CCCCOc1ccc(C2C3CN(C(=O)OCC)CC=C3C(C#N)=C(N)C2(C#N)C#N)cc1OC (stereo not drawn) | 11 | 74 | 60* | 81 | 7 | 2
CCOC(=O)Cn1nnnc1C(CC)N(Cc1cccs1)Cc1cc2ccc(OC)cc2[nH]c1=O (stereo not drawn) | -7 | -9.3* | 3 | 101 | -6 | 5
CCCN(CCC)C(=O)c1ccc2c(c1)N(Cc1ccccc1)C(=O)CS2=O (stereo not drawn) | -3 | 100 | / | / | 2 | 1
CC1=C(C)C(=O)NC(Nc2nc(C)c3cc(C)cc(C)c3n2)N1 (stereo not drawn) | 13 | -14* | -5 | / | 7 | 5
Cc1cc(C)c2c(n1)sc1c(N3CCN(CCO)CC3)ncnc12 | -1 | 85 | -5 | 92 | 5 | 1
